# Reference: PubChem BioAssay (NCI)
# “And” between values parts separate entries of the source, which are not always exact repeats. Identical values can stand only once. This is part of a sample that, as a whole, favours compounds with a hit. Of some 79,000 tested, about 15% had one in any assay. Values without a mark were called inactive. The source made the active and inactive calls. Rule as the data show it: active = growth inhibition above about 70%; inactive = the rest.
# Assays:
# [1] = NCI Yeast Anticancer Drug Screen. Data for the rad50 strain (AID 155);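 also: 0% = growth of vehicle-only cultures of the same strain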; conditions: S. cerevisiae rad50 strain growth inhibition, hits give high values; at 50.0 µM unless noted
# Outline: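 Yeast carrying a defined DNA repair defect were exposed to test compounds, and growth was compared with vehicle-treated controls to give percent inhibition.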
# [2] = NCI Yeast Anticancer Drug Screen. Data for the mec2-1 strain (AID 157); conditions: S. cerevisiae mec2-1 strain, hits give high values; at 50.0 µM unless noted
# Outline: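 Test agents were screened against the mec2-1 yeast strain, with defined DNA repair or cell cycle alteration. Growth was scored as inhibition against vehicle-only controls.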
# [3] = NCI Yeast Anticancer Drug Screen. Data for the sgs1 mgt1 strain (AID 161);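 also: 0% = growth of cultures given vehicle only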; conditions: S. cerevisiae sgs1 mgt1 strain, hits give high values; at 50.0 µM unless noted
# Outline: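 Read-out: growth inhibition vs vehicle controls. Cells: mutant yeast strain deficient in DNA damage repair.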
# [4] = NCI Yeast Anticancer Drug Screen. Data for the cln2 rad14 strain (AID 165);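 also: 0% = growth equal to vehicle treated cultures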; conditions: S. cerevisiae cln2 rad14 strain, hits give high values; at 50.0 µM unless noted
# Outline: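 Growth of compound-exposed yeast (cln2 rad14 genotype) measured and expressed as inhibition relative to vehicle.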
# [5] = NCI Yeast Anticancer Drug Screen. Data for the bub3 strain (AID 167); conditions: S. cerevisiae bub3 mutant strain, hits give high values; at 50.0 µM unless noted
# Outline: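 Compounds were applied to a genetically altered yeast strain carrying a cell-cycle control defect. Growth inhibition was scored against vehicle-treated controls.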
# [6] = NCI Yeast Anticancer Drug Screen. Data for the mlh1 rad18 strain (AID 175); conditions: S. cerevisiae mlh1 rad18 strain growth inhibition, hits give high values; at 50.0 µM unless noted
# Outline: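 In this whole-cell yeast screen, a strain with altered DNA damage repair is challenged with compound, and its growth is measured against matched vehicle-treated controls.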
Compound,growth inhibition [1],growth inhibition [2],growth inhibition [3],growth inhibition [4],growth inhibition [5],growth inhibition [6]
COc1nc(NC2OC(CO)C(O)C(O)C2O)c(I)c(=O)[nH]1 (stereo not given),5.3%,-3.4%,2%,-6.25%,-4.75%,21.8%
CC/C=N\N1C(N)=C(C#N)C(C#N)(C#N)C1CC (stereo not given),6.05%,10.2%,-18.9%,4.75%,-12.8%,-27.9%
Clc1cccc(NC2=NCCN=C(Nc3cccc(Cl)c3Cl)SS2)c1Cl,8.6%,-17.5%,-0.75%,5.85%,3.75%,6.55%
O=C(O)c1cc([N+](=O)[O-])cc([N+](=O)[O-])c1-c1ccccc1,-10.4%,-2.6%,6.2%,-13.4%,44.6%,-10%
COc1cc2ccc(Cc3nccc4cc(OC)c(OC)cc34)cc2cc1OC,98.4% (active),98.5% (active),99% (active),91% (active),97% (active),98.2% (active)
Cc1ccc(OC(=O)Oc2ccc(C)cc2)cc1,18.8%,1.9%,4.35%,-6.9%,7.05%,18%
COc1cccc(C)c1O,9.8%,-7.35%,-7.8%,6.55%,20.6%,3.3%
Cc1ccc(N2CC(=O)N3CCCC(C)N3C(=O)C2)cc1 (stereo not given),26%,8.85%,14.8%,15.8%,7.05%,10.4%
O=C1NC(N/N=C\C(O)C(O)C(O)CO)=N/C1=C/c1ccccc1 (stereo not given),16.4% and 33.9%,18.7% and 29.6%,3.75% and 32.5%,16.8% and 16.1%,12.2% and 32.3%,-9.35% and -5.7%
O=C(O)c1c[nH]c2cc(OCc3ccc4ccccc4c3)ccc2c1=O,20.2%,2.55%,-11.3%,-2.05%,-3.05%,6.55%
Cc1cn(C2CC(OP(=O)(O)OCC3OC(n4ccc(N)nc4=O)C(O)C3O)C(CO)O2)c(=O)[nH]c1=O (stereo not given),7.55%,1.5%,8.15%,13.7%,-23.6%,-74.2%
CC1=C(C(=O)Nc2ccccc2)C(c2ccccc2Cl)C(C(=O)Nc2ccccc2)=C(C)N1,14.8%,-0.35%,-6.25%,14.4%,-11.7%,6.65%
CNC(=O)Nc1c(C)cccc1C,0.05%,6.1%,-0.2%,-26.2%,0.05%,4.05%
O=C(O)CCC(=O)c1ccc(F)cc1,-20.6%,-13.7%,-13.6%,-0.95%,-22.6%,-7.65%
CS(C)=NC(=Nc1ccccc1)c1ccccc1,6.9%,9.6%,-12%,-26.4%,9.7%,2.05%
Clc1cccc(/C=N\N=C\c2cccc(Cl)c2)c1,-4.6%,-7.75%,6.3%,-8.75%,-1.95%,5.45%
C=C[C@]1(C)C=C2CC[C@@H]3[C@](C)(CCC[C@@]3(C)C(=O)O)[C@H]2CC1,14.5%,8.7%,13.8%,-9.05%,-1.9%,29.8%
COc1ccc(C(C)(OC)c2cc(C(C)(C)C)c(O)c(C(C)(C)C)c2)cc1 (stereo not given),-19.2%,-12.6%,-20.2%,-0.55%,-2.05%,-21.6%
CC1(C)OCC(N)[C@@H](O)CO1 (stereo not given in full),5%,12.9%,13.3%,-26.2%,3.5%,-0.65%
C=C1C(=O)OC2/C=C(\C)C(O)CCC(C)(O)CC(OC(=O)/C(C)=C/C)C12 (stereo not given),2.35%,-5.45%,-3.1%,17.4%,3.7%,-1.9%

Compound,growth inhibition [1],growth inhibition [2],growth inhibition [3],growth inhibition [4],growth inhibition [5],growth inhibition [6]
O=C(O)CNC(=S)SCC(=O)O,-2.4%,-6.55%,-23.1%,-32.4%,5.2%,-19.6%
CCc1c(CC)c(CC)c(CC)c(CC)c1CC,-42.3%,-14.7%,-36.4%,-39%,1.05%,-31.8%
CCCCCCCCCCSCC(=O)O,-12.8%,-24.6%,-15.5%,-3.3%,-30.6%,-29.5%
ONc1ccc2c(c1)C1C(C3C2C2(Cl)C(Cl)=C(Cl)C3(Cl)C2(Cl)Cl)C2(Cl)C(Cl)=C(Cl)C1(Cl)C2(Cl)Cl (stereo not given),35.8%,13.6%,7.55%,19.6%,24.9%,24.6%
CC(C)[Si]1(C(C)C)OCC2OC(n3ccc(=O)[nH]c3=O)C([Se]c3ccccc3)C2O[Si](C(C)C)(C(C)C)O1 (stereo not given),0%,-22.1%,-25.5%,-17.2%,-49.9%,-61.9%
CCSC(SCC)=C1C(=O)N(c2ccccc2)N=C1C,-6.75%,-18.8%,-4.1%,16.2%,8.6%,2.85%
CCOC(=O)C(=CNC(=S)Nc1c(CC)cccc1CC)C(=O)OCC,-26.2%,-38.4%,-2.9%,4.65%,-5.15%,-59.9%
CC(C)=Nn1cnc2c1NC(C)(C)N=C2C(N)=O,-18.8%,-17.2%,-12.2%,7.85%,14.8%,-15.6%
O=S(=O)(Cc1nc2ccccc2[nH]1)Cc1nc2ccccc2[nH]1,-3.4%,4.25%,14.8%,-7.25%,4.95%,9.3%
CCS(=O)(=O)c1ccc(NC(=O)OC2CCC3(C)C(=CCC4C3CCC3(C)C(C(C)CCCC(C)C)CCC43)C2)cc1 (stereo not given),21.5%,6.15%,10.2%,20.4%,-3.25%,3.65%
CCCCCC1CC(=O)NC1C(=O)O (stereo not given),-2.75%,1.25%,-10.8%,-8.8%,-1.15%,-8.95%
CCCCCCOS(=O)(=O)c1ccc(C)cc1,23.1%,-9.95%,-2.1%,16.6%,6.7%,22.4%
CC(C)(C)c1cc(-n2nc3ccccc3[n+]2[O-])c(O)c(C(C)(C)C)c1,4.35%,12.8%,20.1%,18.6%,-0.6%,33.6%
OC1COC(CCl)OC1C1OC(CCl)OCC1O (stereo not given),10.2%,23.6%,17.9%,6.3%,19.4%,25.9%
CSC1N=CNc2c1sc(=S)n2-c1ccccc1 (stereo not given),-20.8%,7.75%,15.9%,-3.9%,-2.85%,-1.85%
CC1=NN(C(=O)c2ccccc2O)C(=O)/C1=C/c1ccccc1O,-29.1%,-11.8%,-14.8%,-9.7%,-39.5%,-24.6%
C=C(C)C(=NC(C)(C)C)Nc1ccc(C(=O)OCC)cc1,-8.3%,-5.6%,-11.8%,-21.2%,-24.1%,-45.6%
N#C/C(=C\c1ccc(Cl)cc1Cl)C(=O)N/N=C/c1ccc(Cl)cc1Cl,62.8%,37.8%,27.8%,58.2%,98% (active),23.6%
CN(C)c1ccc(/C=C(\C#N)C(=O)O)cc1,33.8%,-12.9%,2.8%,11.7%,30.8%,38.2%
Cc1cc2nc3c(C(OC4OC(CO)C(O)C(O)C4O)C(O)CO)nn(-c4ccc(F)cc4)c3nc2cc1C (stereo not given),3.6%,-6.85%,-47.7%,25.6%,3.45%,1%
